Assay outcomes from PubChem BioAssay.
ERK EGF inh: qHTS Assay for Inhibitors of the ERK Signaling Pathway using a Homogeneous Screening Assay; Stimulation with EGF. HEK293-V1b, EGF-stimulated phospho-ERK AlphaScreen. AID 1454, 2008. actives 0.41% (n = 130,000). Potency, µM (series often up to 11.5 µM), inactives show top-dose activity change, negative = inhibition, usual class: inhibitors;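 further: potency means the concentration at half of the fitted maximal effect; plate controls were stimulated vehicle wells for no effect and unstimulated vehicle basal for full effect; nearly all actives have a fitted effect of over 55% in size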
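Concentration-response of compounds against EGF-driven ERK phosphorylation in V1b-expressing HEK293 cells; 30 min preincubation, 5 min EGF, AlphaScreen detection; Normalized to DMSO basal and 25 nM EGF.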
ERK pERK EGF: Confirmation Concentration-Response Assay for Inhibitors of the ERK Signaling Pathway using a Homogeneous Screening Assay; Stimulation with EGF | actives 60% (n = 60) | shares compounds with ERK EGF inh | Potency, µM (doses to about 57.5 µM), inactives show top-dose activity change, negative = inhibition, usual class: inhibitors | HEK293 EGF-stimulated ERK phosphorylation, AlphaScreen
cRaf kinase inh: Assay for Inhibitors of the ERK Signaling Pathway using a Homogeneous Screening Assay: c-Raf Inhibition; c-Raf kinase inhibition, homogeneous biochemical assay; activity change, negative = inhibition, % at 76.9 µM; shares compounds with ERK EGF inh; 70 tested, under 10 active; AID 1728, 2009
Target sequence (P04049 whole entry, looked up): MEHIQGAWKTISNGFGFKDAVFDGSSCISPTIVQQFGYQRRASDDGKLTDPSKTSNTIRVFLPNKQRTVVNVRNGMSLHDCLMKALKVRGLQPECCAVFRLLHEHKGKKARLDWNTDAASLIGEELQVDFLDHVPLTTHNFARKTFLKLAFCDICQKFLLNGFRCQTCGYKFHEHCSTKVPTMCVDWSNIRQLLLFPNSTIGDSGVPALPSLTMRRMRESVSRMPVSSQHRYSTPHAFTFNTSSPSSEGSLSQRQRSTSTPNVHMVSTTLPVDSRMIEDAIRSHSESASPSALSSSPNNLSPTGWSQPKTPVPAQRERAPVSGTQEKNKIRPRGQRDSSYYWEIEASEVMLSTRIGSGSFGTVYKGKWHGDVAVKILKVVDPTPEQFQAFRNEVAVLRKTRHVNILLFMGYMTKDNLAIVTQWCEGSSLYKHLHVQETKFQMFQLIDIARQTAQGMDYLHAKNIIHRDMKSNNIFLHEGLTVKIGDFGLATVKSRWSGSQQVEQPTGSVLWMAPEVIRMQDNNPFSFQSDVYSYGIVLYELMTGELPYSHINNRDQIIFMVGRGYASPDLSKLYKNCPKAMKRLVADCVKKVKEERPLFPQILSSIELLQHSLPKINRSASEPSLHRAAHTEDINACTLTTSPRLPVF
MEK inh: Assay for Inhibitors of the ERK Signaling Pathway using a Homogeneous Screening Assay: MEK Inhibition | homogeneous MEK kinase activity assay, ERK pathway | 70 tested, under 10 active | AID 1732, 2009 | shares compounds with ERK EGF inh | Potency, µM (top dose mostly 76.9 µM), for inactives: top-dose activity change, negative = inhibition, hits mostly inhibitors
* marks the source's active call; other numbers are inactive results; u = inconclusive; x = no result shown; [ ] = remark or other dose. The entries come from a sample that favours hits as a whole. The call rests on the fitted dose curve; in most records, active means well fitted curve in the direction sought with a large enough effect; inconclusive means small, poorly fitted or top-dose-only effect, or another doubt; inactive means no such curve, though single readings can be large; an effect the other way counts as inactive or inconclusive.

SMILES | ERK EGF inh | others
COc1ccccc1CCn1c(=O)c(-c2ccccc2)nc2cncnc21 | 0%
COc1cc(=O)n(C)c2c(OC[C@@H](O)C(C)(C)O)cccc12 | -1%[25.7 µM]
CN(C)c1ccc(-c2ccc3ncnc(NCc4ccccc4)c3c2)cc1 | 8.9µM* | ERK pERK EGF=11µM*;cRaf kinase inh=u;MEK inh=0%
COc1ccc(-c2nc(-c3ccccc3)c(Nc3c(C)cccc3C)o2)cc1 | -4%
CCC1CCCCN1CC(C)(C)NS(=O)(=O)c1ccccc1 (configuration not stated) | 21%[57.5 µM]
CC(=O)O[C@H]1CC2(C)[C@@H](C[C@@H](O)[C@H]3[C@@]4(C)CC[C@@H](O)[C@@H](C)[C@@H]4CC[C@@]32C)C1=C(CCC=C(C)C)C(=O)O (some centres not stated) | 5%
COC(=O)/C(=C1\OC(=O)C(c2ccccc2)C1=O)c1ccccc1 (configuration not stated) | 10%
Cc1ccc(C)n1-c1ccc(N2CCOCC2)c([N+](=O)[O-])c1 | -5%[57.5 µM]
Cc1cc(-c2ccccc2)n(-c2cc(N/N=C/c3ccccc3O)ncn2)n1 | 10µM* | ERK pERK EGF=u;cRaf kinase inh=-7;MEK inh=-18%
CC[C@]1(O)C[C@@H]2CN(CCc3c([nH]c4ccccc34)[C@](C(=O)OC)(c3cc4c(cc3OC)N(C=O)[C@H]3[C@@](O)(C(=O)OC)[C@H](C(=O)OC)[C@@]5(CC)C=CCN6CC[C@]43[C@H]65)C2)C1 | 6%
Cc1cc(NS(=O)(=O)c2ccc(Nc3nc(-c4ccc(O)cc4)cs3)cc2)no1 | 1%
COCOc1cc(OC)ccc1C(=O)/C=C/c1cccc(C(F)(F)F)c1 | -11%
N=c1c2c(ncn1CCCO)Oc1cc(O)ccc1C2c1ccccc1 (configuration not stated) | 2%[57.5 µM]
COc1ccc2cnoc(=O)c2c1OC | -10%
CC(=O)N1CCC(=NNc2nc3ccccc3s2)CC1 | u | ERK pERK EGF=u;cRaf kinase inh=u;MEK inh=-4%
c1cncc(CNc2ncnc3sc4c(c23)CCCC4)c1 | -11%
COc1ccc(C(=O)N2C(=S)NC(=O)/C2=C\c2ccc(C)cc2)cc1 | 1%
Cc1ccnc(NC(c2cccnc2)c2ccc3cccnc3c2O)c1 (configuration not stated) | 3%
C[C@H]1CC[C@@H]2[C@@H](C)[C@H]3[C@H](C[C@H]4[C@@H]5CC=C6C[C@@H](O[C@]7(O[C@H]8O[C@@H](C)[C@@H](O)[C@@H](O)[C@@H]8O)C[C@@H](O[C@@H]8O[C@H](CO)[C@@H](O)[C@H](O)[C@@H]8O)[C@@H](O)[C@H](CO)O7)CC[C@]6(C)[C@H]5CC[C@@]34C)N2C1 | 4%[25.7 µM]
O=[N+]([O-])c1cc(Cl)ccc1N1CCOCC1 | 3%
COC1OC2COC(c3ccccc3)OC2C(O)C1O (configuration not stated) | -1%
CC1C(NC(=O)/C(=N/OC(C)(C)C(=O)O)c2csc(N)n2)C(=O)N1S(=O)(=O)O (configuration not stated) | 5%
COC(=O)c1ccc(C(NC(=O)OCc2ccccc2)/C(=C/[C@@H](C)C(=O)NC2CCCCC2)c2cccnc2)cc1 (some centres not stated) | -9%
CCOc1cc(/C=C/c2cc(C(=O)O)c3ccccc3n2)ccc1O | 0%
Fc1ccc([C@H]2CCNC[C@H]2COc2ccc3c(c2)OCO3)cc1 | -2%
SMILES | ERK EGF inh | others
CC(=O)O[C@H](C(=O)O[C@@H]1C[C@@H](CCC[C@H]2O[C@H](C(=O)OC(C)C)CC[C@@H]2C)O[C@@H](CC#N)C1)c1ccccc1 | 6%
COc1ccc(C(CCN2CCN(c3ccccc3)CC2)c2c(O)cc(OC)cc2OC)cc1 (configuration not stated) | -1%[57.5 µM]
C=CCC(C)(Nc1ccccc1)C(=O)OCC (configuration not stated) | -10%
CCN(CC)c1ccc(N=Nc2nn(C)c(C)c2[N+](=O)[O-])cc1 | 16µM*
N#Cc1ccc(CS(=O)(=O)c2nnnn2-c2ccccc2)cc1 | -2%
C=CCOC(=O)N[C@@H](Cc1ccccc1)/C(C(=O)OC)=C(\C)NCc1ccccc1 | 0%
O=C(c1ccncc1)N1CCC2(CCCN(Cc3nccs3)C2)CC1 | 2%
COc1ccc(C(CCN2CCCCC2)c2c(O)cc(OC)cc2OC)cc1 (configuration not stated) | -4%[57.5 µM]
Cc1nc(Nc2cccc(O)c2)c2c3c(sc2n1)CCC3 | -1%[57.5 µM]
N#CC(=C(\N)Sc1ccccc1N)/C(C#N)=C(/N)Sc1ccccc1N | 1.4µM* | cRaf kinase inh=-14
Cc1ccc(CNCCNCCO)s1 | -5%
COc1ccc(N=C2C(=Nc3ccc(OC)cc3)N(c3ccccc3)C(=S)N2C(=O)c2ccc(Cl)cc2)cc1 | 2.2µM* | ERK pERK EGF=165%;cRaf kinase inh=-10;MEK inh=-6%
C[C@H](Cc1ccccc1)Nc1ncnc2c1ncn2[C@@H]1O[C@H](CO)[C@H](O)[C@H]1O | 1%
NCCC[C@@H](CC(=O)N[C@@H]1CCCC[C@H]1C(=O)N[C@H](CC(=O)N[C@@H](CCC(=O)O)CC(=O)O)Cc1ccccc1)NC(=O)C[C@H](CO)NC(=O)[C@@H]1CCCC[C@H]1N | -11%
CCOC(=O)CNC(=O)O[C@@H]1C(=O)c2cc(Br)ccc2O[C@H]1c1ccc2c(c1)OCO2 | -14%
